Data as given in PubChem BioAssay.
Results with a measured potency or affinity are listed apart. Active and inactive are the calls of the source. Cut-off not given; nearly all actives show IC50 up to about 0.91 µM.

These compounds were tested against Calcium-dependent protein kinase 4 (Plasmodium falciparum (isolate 3D7)) (UniProt Q8IBS5) (assay: PfCDPK4 kinase inhibitors, biochemical, TCAMS library (AID 1159588)). Conditions: recombinant PfCDPK4, Kinase-Glo ATP depletion luminescence.
Sequence of Calcium-dependent protein kinase 4 (Plasmodium falciparum (isolate 3D7)) (Q8IBS5 whole entry, looked up): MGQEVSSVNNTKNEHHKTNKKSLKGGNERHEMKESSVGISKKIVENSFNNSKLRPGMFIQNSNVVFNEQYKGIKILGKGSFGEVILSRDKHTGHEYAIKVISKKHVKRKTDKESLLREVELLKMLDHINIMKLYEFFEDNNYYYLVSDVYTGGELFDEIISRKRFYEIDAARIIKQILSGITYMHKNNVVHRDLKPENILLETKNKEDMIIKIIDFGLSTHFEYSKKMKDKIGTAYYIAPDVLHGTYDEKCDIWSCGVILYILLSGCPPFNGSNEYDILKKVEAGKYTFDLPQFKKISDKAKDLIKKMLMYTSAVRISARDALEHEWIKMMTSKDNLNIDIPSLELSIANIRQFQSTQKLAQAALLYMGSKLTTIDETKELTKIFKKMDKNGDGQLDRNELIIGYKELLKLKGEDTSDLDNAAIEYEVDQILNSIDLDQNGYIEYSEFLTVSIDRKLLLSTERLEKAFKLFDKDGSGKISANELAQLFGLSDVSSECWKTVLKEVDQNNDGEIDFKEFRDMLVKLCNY

Row | SMILES | outcome
1 | O=C(Nc1ccc(-c2ccc(-c3nc4ccccc4[nH]3)cc2)cc1)Nc1ccc(Cl)c(Cl)c1 | inactive
2 | O=C(Nc1cccc(Cl)c1)OC1CCCN2CCCCC12 (stereo unspecified) | inactive
3 | CCC(C)C(COC(=O)c1cc(OC)c(OC)c(OC)c1)N(C)CCN(C)C(COC(=O)c1cc(OC)c(OC)c(OC)c1)C(C)CC (stereo unspecified) | inactive
4 | COc1ccc(N2CCN(CCCCNCc3ccc(NC(=O)c4cc(Cl)cc(Cl)c4)cc3)CC2)c(OC)c1 | inactive
5 | O=C(C=Cc1ccc(Cl)c(Cl)c1)NCCCCCN1CCC(CCCNC(=O)/C=C/c2ccccc2)CC1 | inactive
6 | CCOc1ccc(CCCON2C(N)=NC(N)=NC2(C)C)cc1 | inactive
7 | CNCc1ccc(CN(C)c2nc(N)c3cc(OC)c(OC)cc3n2)cc1 | inactive
8 | COc1ccc2nccc([C@@H](O)CN3CCC(NCc4ccc5c(c4)NC(=O)C(C)S5)CC3)c2c1 (stereo partly specified) | inactive
9 | N#Cc1ccc2nc(-c3cc(-c4cccc(F)c4)cnc3N)[nH]c2c1 | inactive
10 | O=C(Nc1ccc(S(=O)(=O)N2CCCC2)cc1)c1cc(-c2cccnc2)nc2ccc(Cl)cc12 | inactive
11 | Cn1nc2ccc3ccccc3c2nc1=N | inactive
12 | CN(CCc1ccccn1)Cc1ccc(-c2ccc(-c3nc4ccccc4[nH]3)s2)cc1 | inactive
13 | O=C(COc1ccccc1)NC1CCN(c2ccnc3cc(Cl)ccc23)C1 (stereo unspecified) | inactive
14 | O=C(Cc1ccc(Cl)cc1)Nc1cc(Cl)ccc1Cn1cnc(N2CCNCC2)cc1=O | inactive
15 | COc1ccccc1-c1nc2nc(N)nc(N)c2nc1-c1ccccc1OC | inactive
16 | CCC(=O)c1ccc(-c2ccc(=O)n(CC(=O)N(CCN(CC)CC)Cc3ccc(-c4ccc(C(F)(F)F)cc4)cc3)n2)cc1 | inactive
